Screening data (PubChem BioAssay)
Proteasome disasm – blocks ATP-dependent breakdown of the yeast 26S proteasome. anti-FLAG beads, GFP-proteasome disassembly, flow cytometry. inhibition of disassembly, % (no concentration beside the values). 0.2% of 24,000 active. AID 751;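 active = inhibition of disassembly above about 33%, limit read from the data; inconclusive = likely self-fluorescent, control bead median signal at least 40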;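 note: plate controls were ATP control with full disassembly for no effect and ATP-gamma-S intact proteasomes for full effect; higher percent means more bead fluorescence retained so stronger block of disassembly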
Prostate diff – activators of LNCaP prostate cell differentiation. flow cytometry side scatter, 4 d. side scatter shift, % at 10 µM. 0.56% of 24,000 active. AID 795;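 active = side scatter shift above 30%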;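 note: androgen-responsive LNCaP prostate cancer cells in charcoal-stripped serum medium; percent of cells past a gate set so DMSO wells show 10% shift; higher shift means more granular cells and more differentiation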
VLA-4 agonist – allosterically activates the human VLA-4 integrin; activation, % at 10 µM (by protocol); P13612; Jurkat cells, LDV-FITC binding, flow cytometry; AID 528; 24,000 tested, under 10 active;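 active = fluorescent ligand binding to cells raised by more than 40% of the manganese-induced maximum; inconclusive = compound's own fluorescence above 85% of the ligand control signal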;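 note: 0% = ligand binding without compound and 100% = manganese-stimulated maximal binding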
VLA-4 antagonist – blocks LDV-FITC ligand binding to Mn2+-activated human VLA-4 integrin. Jurkat cells, LDV-FITC binding with Mn2+, flow cytometry; 100% = Mn2+-driven binding gain fully reversed. inhibition, % at 10 µM (by protocol). P13612. 0.2% of 24,000 active;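 active = inhibition above 50%; inconclusive = compound itself fluorescent, judged against control cell fluorescence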;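 note: 0% = Mn2+ stimulated cells lacking compound and 100% = ligand binding without Mn2+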
Autofluor Jurkat – compound fluoresces in Jurkat cells, VLA-4 screen interference; compound autofluorescence, flow cytometry; active compounds read high; 1 = vehicle-only cell background; fluorescence ratio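 (tested at 10 µM compound in the well)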; 0.61% of 24,000 active; AID 576;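 active = fluorescence ratio above 2.44, which is 1 plus 3 SD of all ratios; inconclusive = signal too bright to measure linearly, ratio around 10 or more; inactive = fluorescence ratio below 2.44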;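 note: green fluorescence of cells measured with 488 nm excitation and 530 nm emission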
* marks the source's active call; other numbers are inactive results; ? = inconclusive. Sampled rows, rich in hits. Any-hit rate of the full collection: about 1.6%.

SMILES | Proteasome disasm | Prostate diff | VLA-4 agonist | VLA-4 antagonist | Autofluor Jurkat
O=C(CN1CCN(c2ccccn2)CC1)Nc1cc(C(F)(F)F)ccc1Cl | 0.5 | 12.0 | -7.0 | 6.0 | 1.19
O=C1CC(c2ccccc2)Cc2nc(N3CCc4ccccc43)ncc21 (stereo not given) | 74.2* | 6.0 | 2.7 | -5.0 | 1.01
CCOC(=O)Cn1c(=O)oc2cc(S(=O)(=O)Nc3cc(Cl)ccc3OC)ccc21 | 2.6 | 4.0 | ? | ? | 4.28*
O=C(CCn1c(=O)oc2ccccc21)N1CCN(c2ccccc2F)CC1 | 1.3 | 6.0 | 0.0 | -12.0 | 1.05
CSc1ccc(C2C(C#N)=C(N)N(c3ccccc3)C3=C2C(=O)CCC3)cc1 (stereo not given) | -0.4 | 5.0 | 4.0 | 1.0 | 0.98
O=C1C(CCS(=O)c2ccccc2)C(=O)N(c2ccccc2)N1c1ccccc1 (stereo not given) | 0.1 | 2.0 | -42.0 | 57.7* | 0.98
CCOc1ccc(/C=c2\sc3nc(-c4ccco4)nn3c2=O)cc1OCC | 41.7* | 7.0 | 0.0 | 10.0 | 1.2
CCOC(=O)CCCCC(=O)c1[nH]c(=O)[nH]c1CSc1nc2ccccc2[nH]1 | 0.0 | 12.0 | 1.0 | 55.0* | 1.03
COCCCn1c(=N)c(C(N)=S)cc2c(=O)n3cccc(C)c3nc21 | 11.2 | 10.0 | ? | ? | 1.6
CCN1CCN(C(c2cccs2)C(C)NS(=O)(=O)c2ccc(Br)cc2)CC1 (stereo not given) | -1.2 | 32.0* | -17.0 | 6.0 | 1.14
Nc1c(C(O)(C(F)(F)F)C(F)(F)F)ccc2ccccc12 | -1.9 | 19.0 | 7.0 | -3.0 | 1.01
CC1CC(C)CN(CCCNC(=O)CNC(=O)Cn2ccc3ccccc3c2=O)C1 (stereo not given) | -1.0 | 9.0 | 0.0 | -6.0 | 1.07
COc1cccc(C2C=C(c3cccs3)Nc3ncnn32)c1OC (stereo not given) | 0.7 | 10.0 | -1.0 | 17.0 | 1.15
CCN(CC)CCNC(=O)c1cc2c(-c3ccc(Cl)cc3)nn(C)c2s1 | 1.3 | 40.0* | ? | ? | 1.16
COc1ccc(-c2nnc(Nc3nc4c(OC)cccc4s3)o2)c(OC)c1 | -0.8 | 8.0 | 5.0 | 68.0* | 1.13
Fc1ccccc1N1CCN(CCCNc2ccc3nncn3n2)CC1 | 0.0 | 7.0 | ? | ? | 1.21
C/C(O)=c1/ccc2cccc3nc(C)nc1c23 | 17.0 | 16.0 | ? | ? | 3.5*
Clc1ccc(OCc2nnc3n2N=C(c2ccc4c(c2)OCCO4)CS3)c(Cl)c1 | 2.1 | 0.0 | -5.0 | 2.0 | 1.17
ON1C2CCCCC2N(O)C1c1c(F)c(F)c(F)c(F)c1F (stereo not given) | 2.6 | 6.0 | 1.0 | -5.5 | 0.91
COc1cccc(OCC(=O)Nc2c(C(=O)Nc3ccc(OC)cc3OC)oc3ccccc23)c1 | 0.8 | 36.0* | 1.0 | -10.0 | 1.12
COc1ccc(OC)c(C2C=C(c3ccc(C)c(C)c3)Nc3nnnn32)c1 (stereo not given) | 1.1 | 22.0 | ? | ? | 3.64*
Cc1cccn2c(=O)c3cc(C(=O)NC(C)c4ccccc4)c(=N)n(CCCn4ccnc4)c3nc12 (stereo not given) | -1.5 | 37.0* | -7.0 | 20.0 | 1.17
